About 83,000 compounds went through this panel and 20% of them were active in at least one assay; those are over-represented in the sample as a whole.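 Plates (96-well) were seeded with cells, treated with compound at one concentration, and incubated for 48 hours before percent growth was determined.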 Calls of active or inactive are those of the source. The calls were made as follows: active = growth percent below 10; inactive = the rest.
Assays:
Assay in all cases: NCI-60 one-dose screen, 48 h (100 = growth as untreated, 0 = no growth, -100 = all killed)
Conditions in all cases: 10 µM unless noted
[1] = system: HCT-15 colon
[2] = system: HT29 colon
[3] = system: SNB-19 CNS
[4] = system: U251 CNS
[5] = system: PC-3 prostate
[6] = system: SK-MEL-5 melanoma
[7] = system: UACC-62 melanoma
[8] = system: LOX IMVI melanoma
[9] = system: SK-MEL-28 melanoma
[10] = system: SNB-75 CNS

Measured: growth

COc1ccc(C/C(C)=C(\c2ccc(OCCN3CCOCC3)cc2)c2ccc(OC(=O)Cc3ccccc3)cc2)cc1
inactive: [3] 13.8%
active: [1] -23.7% | [2] -89.7% | [4] -97.3% | [5] -1% | [6] -91.9% | [7] -87.7% | [8] -94.1% | [9] -80.6%

O=C(Nc1ccc([As]=[As]c2ccc(NC(=O)c3ccccc3)cc2)cc1)c1ccccc1 (stereo not given)
active: [1] -79.6% | [2] -35.7% | [10] -97% | [4] -78.6% | [5] -86.2% | [6] -99.6% | [8] -52.2% | [9] -94%

CCCC(=O)O[C@@H]1C[C@H]2C[C@@H](O[C@@H]3O[C@@H](C)[C@@H](O)[C@@H](O)[C@H]3OC)C[C@@H](C[C@@H](C)/C=C/C=C\C[C@@H]3O[C@@H](C[C@@H]3C)[C@@H](O)C[C@H]3C[C@@]1(O)C(=O)O3)O2
inactive: [1] 54.3% | [2] 60% | [3] 52.4% | [4] 35.6% | [5] 33% | [6] 19.5% | [7] 62.5% | [8] 62.5% | [9] 71.5%

Nc1nnnc2nc[nH]c12
active: [7] -50.9% | [8] 6.61%
inactive: [1] 20.9% | [2] 38.4% | [10] 45.8% | [4] 19.4% | [5] 11.5% | [6] 33.8% | [9] 14.8%

CCCCCCCC(=O)OCC(=O)[C@]1(O)Cc2c(O)c3c(c(O)c2[C@@H](OC2CC(N)C(O)C(C)O2)C1)C(=O)c1c(OC)cccc1C3=O (stereo not given in full)
active: [1] -61.5% | [2] -63.5% | [10] -79.5% | [4] -46.5% | [5] -100% | [6] -91.2% | [7] -75.4% | [8] -4.4% | [9] -84%

Fc1ccc(N2COOC3(OOC2)C2CC4CC(C2)CC3C4)cc1
inactive: [1] 88.6% | [2] 102% | [3] 95.5% | [4] 97.1% | [5] 90.4% | [6] 101% | [7] 76.5% | [9] 100%
active: [8] -82.2%

C1CCC([PH+](C2CCCCC2)C2CCCCC2[PH+](C2CCCCC2)C2CCCCC2)CC1.[Au].[CH-]1CCCCC1CC1CCCC[N-]1 (stereo not given)
active: [1] -36.9% | [2] 1.89% | [3] -89% | [4] -78.1% | [5] -22.2% | [6] -99.8% | [7] -71% | [8] -97.2% | [9] -70.5%

O=C1CN=C(c2ccc(Cl)cc2)c2sccc2N1
inactive: [1] 98.6% | [2] 100% | [3] 96.6% | [4] 101% | [5] 98.6% | [6] 99.5% | [7] 91.6% | [8] 95.3% | [9] 105%

O=[N+]([O-])c1cc([N+](=O)[O-])c(Cl)cc1Cl
inactive: [6] 30.1%
active: [1] -58.4% | [2] -53.3% | [3] 7.75% | [4] -71.3% | [5] -14.7% | [7] -79% | [8] -91.1% | [9] -41.2%

Clc1cccc(N2COOC3(OOC2)C2CC4CC(C2)CC3C4)c1
inactive: [1] 94.6% | [2] 85.2% | [3] 101% | [4] 35.8% | [5] 74.8% | [6] 86.5% | [7] 93.3% | [9] 114%
active: [8] -63.4%

ClCCN(CCCl)c1ccc(OCc2ccccc2)cc1
inactive: [1] 73.1% | [2] 76.7% | [3] 57.1% | [4] 40.5% | [5] 63.1% | [6] 82.7% | [7] 44.2% | [8] 38.9% | [9] 84.1%

Oc1c(CCl)cc(Cl)cc1CCl
inactive: [1] 109% | [2] 104% | [3] 107% | [4] 110% | [5] 93.9% | [6] 104% | [7] 116% | [8] 93.8% | [9] 126%

O=C(O)c1c(Cl)n(Cc2ccc(O)cc2)c2ccc(O)cc12
inactive: [1] 118% | [2] 110% | [3] 106% | [4] 106% | [5] 72.4% | [6] 85.8% | [7] 98.9% | [8] 98.8% | [9] 100%

Cc1ccc(N2COOC3(OOC2)C2CC4CC(C2)CC3C4)cc1
inactive: [1] 96.6% | [2] 97.5% | [3] 106% | [4] 96.1% | [5] 93.5% | [6] 90.5% | [7] 109% | [9] 103%
active: [8] -61.6%

O=P(N1CC1)(N1CC1)N1CCc2ccccc21
inactive: [1] 115% | [2] 104% | [3] 102% | [4] 95.5% | [5] 88.6% | [6] 109% | [7] 92.8% | [8] 93.3% | [9] 115%

C/C1=C/C(=O)O[C@@H]2C[C@@H](CC[C@H](C)/C=C\C=C\CC1)O[C@@](O)([C@@H]1CSC(=O)N1CO)C2
inactive: [1] 46.6% | [6] 29.5% | [7] 29.2%
active: [2] 8.8% | [10] -41.5% | [4] 5.44% | [8] 7.38% | [9] -31.7%

COc1ccc(NC([Se])=NC23CC4CC(CC(C4)C2)C3)cc1
active: [1] 9.68% | [2] 5.56% | [4] -31% | [5] 7.99% | [6] -85.5% | [7] -24.3% | [8] 3.59%
inactive: [3] 15.7% | [9] 13.2%

CCOC(=O)CCC(NC(=O)C(Cc1ccc(N(CCCl)CCCl)cc1)NC=O)C(=O)OCC (stereo not given)
active: [6] -70.1% | [7] -37.7% | [8] -78.3% | [9] -29.9%
inactive: [1] 36.3% | [2] 62.3% | [10] 30.3% | [4] 48.4%

CCOC(=O)N[C@H]1CCc2c(Br)c(OC)c(OC)c(OC)c2-c2ccc(SC)c(=O)cc21
inactive: [2] 13.1% | [3] 28.7% | [4] 19.7% | [5] 24.2% | [7] 38.7% | [9] 56.8%
active: [1] 8.88% | [6] -23.4% | [8] 9.29%

Clc1cccc(NCOOC2(OOCNc3cccc(Cl)c3)CCCCC2)c1
active: [8] -86.1%
inactive: [1] 70.2% | [2] 74.5% | [3] 90.2% | [4] 61.4% | [5] 77.6% | [6] 71.4% | [7] 34.3% | [9] 100%

CCN(CC)c1ccc2c(c1)OC(N)=C(C#N)C2c1cc(OC)c2c(c1)OCO2 (stereo not given)
inactive: [1] 16.1% | [3] 40.1% | [4] 12.5% | [5] 30.9% | [7] 31.8% | [8] 23.2% | [9] 72.2%
active: [2] -9.44% | [6] -29.6%

CCCCCCCC[n+]1ccc2ccccc2c1
active: [6] -19.4%
inactive: [1] 99.7% | [2] 42.4% | [3] 53.8% | [4] 66% | [5] 35% | [7] 25.5% | [8] 63.6% | [9] 61.2%

C/C=C(\C)C(=O)O[C@@H]1C(O)[C@H]2OC(COC(=O)CCC(=O)CCCCCC[C@H](CCCCC)O[C@@H]3OC(C)[C@H](OC(C)=O)C(O)[C@H]3O2)[C@H]1OC(=O)/C=C/c1ccccc1 (stereo not given in full)
active: [2] 5.27% | [4] 8.26% | [6] -79.1% | [7] -46.8% | [8] -49.9%
inactive: [1] 13% | [3] 34.7% | [5] 21.3% | [9] 18.5%

CCCCC1(CCC)C(=O)NC(=S)NC1=O
inactive: [1] 93.7% | [2] 105% | [10] 77.5% | [4] 95.9% | [5] 80.4% | [6] 104% | [7] 104% | [8] 103% | [9] 108%

COc1ccc(/C=C\c2cc(OC)c(OC)c(OC)c2)cc1NS(=O)(=O)c1ccc(Cl)cc1
inactive: [1] 54.2% | [2] 75.7% | [3] 87.2% | [4] 77.8% | [5] 42.7% | [6] 51.6% | [7] 45.1% | [8] 71.3% | [9] 53%

CCCC[C@H](NC(=O)[C@H]1CCCN1C)C(=O)N(C)[C@H](C[C@@H](OC(C)=O)c1nc(C(=O)N[C@@H](Cc2ccccc2)C[C@H](C)C(=O)OCC)cs1)C(C)C
active: [2] 1.99% | [4] 8.61% | [6] -25.1%
inactive: [1] 19.1% | [3] 38.4% | [5] 13% | [7] 43.4% | [8] 20.8% | [9] 71.3%

Cc1c2cc(Cl)c3ccccc3c2c[n+]2ccccc12
active: [3] -26.3% | [4] 0.443% | [6] -43.5% | [9] -27.2%
inactive: [1] 103% | [2] 88.9% | [7] 29.1%

Clc1ccc(N2COOC3(OOC2)C2CC4CC(C2)CC3C4)cc1
active: [8] -83.1%
inactive: [1] 64% | [2] 60% | [3] 74.3% | [4] 28.4% | [5] 53.7% | [6] 55.5% | [7] 39.4% | [9] 103%

CC(=O)O[C@H](C[C@H](C(C)C)N(C)C(=O)[C@@H](NC(=O)[C@H]1CCCCN1C)C(C)C)c1nc(C(=O)N[C@@H](Cc2ccccc2)C[C@H](C)C(=O)O)c(C(C)C)s1
active: [1] 8.7% | [2] 2.43% | [6] -43.9%
inactive: [3] 27.6% | [4] 15.4% | [7] 31.1% | [8] 10.5% | [9] 60.9%

Reference: PubChem BioAssay (NCI)
